Here are results for 43 molecules from PubChem BioAssay AID602248 (The Scripps Research Institute Molecular Screening Center, 2012).

About 1,700 (0.47%) of roughly 360,000 compounds were called active. This excerpt belongs to a sample that is enriched for actives. A number with no mark means an inactive call. No stated cut-off is given here; in the data, active means activation above about 15%; inactive means the rest.

This assay in a line: counter-screen for M1 agonists: effect in parental CHO-K1 cells (AID 602248).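 Further: untransfected CHO-K1 host cells lacking M1 receptor as counterscreen.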 The settings on record: Fluo-8 calcium fluorescence, at 3 µM, hits give high values, scaled to maximal ATP response, vehicle zero.
As to `CC(C)C(=O)Nc1ccc2c3c(cccc13)CC2`, the activation was -0.06%.
On to `C=CCn1c(SCC(N)=O)nnc1-c1cc2c(s1)CCC(CC)C2` (stereo not drawn), for which the activation was 0.17%.
`O=S(=O)(Nc1ccccc1)c1ccc(NS(=O)(=O)c2cccs2)cc1`: the activation was 1.02%.
Turning to `Cc1c(Cl)cccc1NC(=S)N(Cc1ccccc1)Cc1cccnc1`, the activation was 0.16%.
Regarding `Cc1nc2cc(C(F)(F)F)ccc2n1CCNc1nc(-c2cc(Cl)c(N)c(Cl)c2)cs1`, the activation is -0.4%.
Regarding `Cc1ccc(S(=O)(=O)N(C)CC(=O)NCC(c2ccc(F)cc2)N2CCOCC2)cc1` (stereo not drawn), the activation was 0.75%.
Turning to `CC(C)(C)C1CCC(=O)N2CCC[C@]2(c2ccccc2)C1` (stereo partly drawn), the activation is -0.26%.
Then `COCc1cc(C)nc2sc3c(=O)n(-c4cccc5ccccc45)nnc3c12`, with 0.44%; and `CCOC(=O)c1ccc(N=C2SC(C(=O)NC)CC(=O)N2CCc2ccccc2)cc1` (stereo not drawn), with 0.37%.
For `COCc1c(N)c(C)nc(Cl)c1C#N` the value was 16.9% (active); for `Cc1c(Cl)c([N+](=O)[O-])nn1CCCC(=O)NC(C)c1ccccc1` (stereo not drawn), -0.09%; for `COc1ccc(CCNS(=O)(=O)c2ccc(Cl)s2)cc1OC`, 0.5%.
As for `O=C(Nc1ccc2ccccc2c1)/C(=C\c1ccc2c(c1)OCO2)NC(=O)c1ccco1`, the activation was 1.3%.
With `COc1ccc(-c2c(-c3ccc(OC)cc3O)nc(C)nc2C(F)(F)F)cc1`, the activation was -0.31%.
In the case of `C=CC(=O)OCCOCCOCCOCCOC(=O)C=C`, the activation is 0.44%.
As for `O=C(CSc1ccc(-c2ccc(F)cc2)nn1)Nc1ccc2c(c1)OCCO2`, the activation is 6.26%.
Consider `CCOc1ccc(CC(=O)NC2CCN(Cc3ccccc3)CC2)cc1`, for which the activation was 0.21%.
Take `COc1cccc(CNCCc2c[nH]c3ccccc23)c1OCc1ccccc1F`: the activation is 23.3% (active).
As to `CCOC(=O)[C@]12CCC=C1N(Cc1cccc3ccccc13)C(=O)[C@H](CC(=O)NCc1cccc(C(F)(F)F)c1)C2`, the activation was 0.16%.
For `CCC(C)c1ccccc1N1CC(C(=O)N2CCN(S(=O)(=O)c3ccc(F)cc3)CC2)CC1=O` (stereo not drawn) the value was 1.26%; for `NS(=O)(=O)c1ccc(NC(=O)COC(=O)c2c3c(nc4ccccc24)/C(=C\c2ccc4c(c2)OCO4)CCC3)cc1`, 17.2% (active).
On to `N#Cc1c(-c2ccccc2)c(-c2ccccc2)n[nH]c1=O`, for which the activation is -0.04%.
Take `COC(=O)c1cnc(Nc2cc(C)ccc2OC)c2ccccc12`: the activation was 1.12%.
Consider `O=S1(=O)CCOC[C@H](CC2CCCCC2)N1Cc1ccc(F)cc1`, for which the activation was -0.24%.
Consider `O=C(CN1C(=O)CSC1=O)N1CCCC(Nc2ccc(F)cc2)C1` (stereo not drawn), for which the activation is 1.24%.
As for `O=C(OCc1ccccc1)N1CCC2CC1c1ccc(-c3ccc4c(c3)OCO4)cc12` (stereo not drawn), the activation is 1.17%.
For the molecule `CC(=O)Oc1ccc(-c2cccc(C(=O)N3CCCCC3)c2)cc1`, the activation is 2.44%.
Consider `O=C(COC(=O)c1ccc(F)cc1)NCC1COc2ccccc2O1` (stereo not drawn), for which the activation was 1.54%.
Consider `Cc1ccc(Cn2c(C)c(C(=O)NCc3ccccc3C(F)(F)F)sc2=O)cc1`, for which the activation is 0.82%.
For `Cc1ccc2c(=O)oc(N(C)C)nc2c1` the value was -0.31%.
`CCCCC(CC)CNC(=O)C(=O)C1C(=O)Nc2ccccc21` (stereo not drawn): the activation is -0.65%.
Then `COc1ccccc1N1CCN(C(=O)c2cn(-c3ccccc3)nc2-c2cccnc2)CC1`, with 4.25%; and `CC(Oc1ccc2ccccc2c1)C(=O)NNC(=S)NC(=O)c1ccco1` (stereo not drawn), with 33.6% (active); and `Cc1cc(=O)n2nc(N3CCCC(C(=O)NCc4ccc(Cl)cc4)C3)sc2n1` (stereo not drawn), with 0.13%.
In the case of `Cn1c(Nc2ccc(F)cc2)nc2cc(-c3ccsc3)sc2c1=O`, the activation is 1.38%.
As for `CC1CCC(NC(=O)CN(C)S(=O)(=O)c2ccc3c(c2)c(=O)n(C)c(=O)n3C)CC1` (stereo not drawn), the activation was 15.6% (active).
In the case of `COc1ccc(NC(=O)CSc2ccc(-c3ccco3)nn2)c(OC)c1`, the activation was 0.21%.
Then `COc1ccc(C2(C)NC(=O)N(CC(=O)c3ccc4c(c3)OCO4)C2=O)cc1` (stereo not drawn), with 9.33%; and `Oc1ccccc1N1CCN(c2ncnc3sc(-c4ccccc4)cc23)CC1`, with 18.6% (active); and `O=C(COc1ccccc1[N+](=O)[O-])NC1CC1`, with 1.25%.
Regarding `Cc1ccc(C(=O)OCC(=O)N2CCCCCC2)cc1S(=O)(=O)N1CCOCC1`, the activation was 0.59%.
For `O=C(Nc1cc(S(=O)(=O)N2CCCCC2)ccc1Cl)C1COc2ccccc2O1` (stereo not drawn), the activation is 3.15%.
As to `COc1cccc(N2CCN(C(=O)C3CCCN(S(=O)(=O)c4cnc[nH]4)C3)CC2)c1` (stereo not drawn), the activation is 0.46%.
